Measurements taken from PubChem BioAssay (NCI).
Where “and” joins values, the source holds several entries; their conditions need not be identical. Equal entries are not always repeated. This is part of a sample that, as a whole, favours compounds with a hit. Of some 83,000 tested, about 20% had one in any assay.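 Treatment: one concentration, 48 hours, 96-well format. Scoring: percent growth, with anything below 10 considered active.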 Calls of active or inactive are those of the source.

Columns and labels:
Assay in all cases: NCI-60 one-dose screen, 48 h (100 = growth as untreated, 0 = no growth, -100 = all killed)
[1] = tested on: DU-145 prostate
[2] = tested on: K-562 leukemia
[3] = tested on: MALME-3M melanoma
[4] = tested on: MDA-MB-231 breast
[5] = tested on: RXF 393 renal
[6] = tested on: SF-268 CNS
[7] = tested on: SF-295 CNS
[8] = tested on: SF-539 CNS
[9] = tested on: UACC-257 melanoma
[10] = tested on: HCT-15 colon
[11] = tested on: HT29 colon
[12] = tested on: SNB-75 CNS
[13] = tested on: SNB-19 CNS
[14] = tested on: U251 CNS
[15] = tested on: PC-3 prostate
[16] = tested on: SK-MEL-5 melanoma
[17] = tested on: UACC-62 melanoma
[18] = tested on: LOX IMVI melanoma
[19] = tested on: M14 melanoma; details: 10 µM
[20] = tested on: SK-MEL-28 melanoma

Measured: growth

CSC1SCC2C(=O)N(C)C(C(C)C)C(=O)OCC(NC(=O)c3cnc4ccccc4n3)C(=O)NC(C)C(=O)N(C)C1C(=O)N(C)C(C(C)C)C(=O)OCC(NC(=O)c1cnc3ccccc3n1)C(=O)NC(C)C(=O)N2C (stereo not given)
active: [1]; 10 µM unless noted -19.5% | [2]; 10 µM -61.8% | [3]; 10 µM -23.1% | [4]; 10 µM -8.05% | [5]; 10 µM unless noted -0.0463% | [6]; 10 µM -2.43% | [7]; 10 µM -22.3% | [8]; 10 µM -52.9% | [9]; 10 µM -13.6% | [10]; 10 µM 4.08% | [11]; 10 µM 2.66% | [12]; 10 µM -80.2% | [13]; 10 µM -13.3% | [14]; 10 µM unless noted 5.23% | [15]; 10 µM -12.7% | [16]; 10 µM unless noted -73.1% | [17]; 10 µM -77% | [18]; 10 µM unless noted 3.98%

OCC1OC(n2cnc3c(=S)nc[nH]c32)C(O)C1O (stereo not given)
inactive: [1]; 10 µM unless noted 98.4% and 51.9% | [2]; 10 µM 124% and 41.6% | [3]; 10 µM 87.3% and 53.3% | [4]; 10 µM 99.2% and 61.9% | [5]; 10 µM unless noted 98.2% and 70.2% | [6]; 10 µM 109% and 53.9% | [7]; 10 µM 101% and 41.7% | [8]; 10 µM 103% and 31.8% | [9]; 10 µM 105% and 52.7% | [19] 126% and 32.4% | [10]; 10 µM 104% and 55.5% | [11]; 10 µM 98.4% and 45.9% | [12]; 10 µM 110% and 60.5% | [13]; 10 µM 111% and 97.4% | [14]; 10 µM unless noted 93.5% and 83.2% | [15]; 10 µM 89.1% and 73.1% | [16]; 10 µM unless noted 102% and 80.9% | [17]; 10 µM 92.3% and 26.7% | [18]; 10 µM unless noted 98.2% and 16.1% | [20]; 10 µM 113%

Nc1ccc2cc3ccc(N)cc3nc2c1
107% (inactive) and -17.1% (active): [9]; 10 µM
107% (inactive) and -50.9% (active): [3]; 10 µM
109% (inactive) and -35.5% (active): [17]; 10 µM
105% (inactive) and -30.1% (active): [18]; 10 µM unless noted
104% (inactive) and 8.67% (active): [14]; 10 µM unless noted
105% (inactive) and -3.97% (active): [16]; 10 µM unless noted
active: [2]; 10 µM 9.74%
127% (inactive) and 8.54% (active): [5]; 10 µM unless noted
inactive: [1]; 10 µM unless noted 112% and 24.3% | [4]; 10 µM 97% and 18.4% | [6]; 10 µM 115% and 18.5% | [7]; 10 µM 114% and 14.4% | [8]; 10 µM 107% and 21% | [10]; 10 µM 105% and 15.3% | [12]; 10 µM 101% | [13]; 10 µM 108% and 30.4% | [15]; 10 µM 94.5% and 14.4%
105% (inactive) and 4.36% (active): [11]; 10 µM

O=c1ccn(C2CC(O)C(COC(c3ccccc3)(c3ccccc3)c3ccccc3)O2)c(=O)[nH]1 (stereo not given)
inactive: [1]; 10 µM 107% | [1]; 100 µM 55.7% | [2]; 10 µM 79.1% | [2]; 100 µM 26.5% | [3]; 10 µM 94.4% | [3]; 100 µM 70.7% | [4]; 10 µM 73.5% | [4]; 100 µM 66.1% | [5]; 10 µM 86.5% | [5]; 100 µM 36.6% | [6]; 10 µM 83% | [6]; 100 µM 42.9% | [7]; 100 µM 38.2% | [8]; 10 µM 97.2% | [8]; 100 µM 60.3% | [9]; 100 µM 55.2% | [10]; 10 µM 88.9% | [10]; 100 µM 33.4% | [11]; 10 µM 86% | [11]; 100 µM 33.1% | [12]; 10 µM 83.2% | [12]; 100 µM 57.8% | [13]; 10 µM 98.2% | [13]; 100 µM 69.8% | [14]; 10 µM unless noted 55.5% [100 µM] | [15]; 10 µM 59.5% | [15]; 100 µM 15% | [16]; 10 µM 93.3% | [16]; 100 µM 32.2% | [17]; 10 µM 82.6% | [17]; 100 µM 29.8% | [18]; 10 µM unless noted 79.2% | [20]; 10 µM 118% | [20]; 100 µM 45.6%

OCC(O)C(O)C(O)C(/C=N/Nc1ccccc1)=N/Nc1ccccc1 (stereo not given)
inactive: [1]; 10 µM unless noted 89.1% | [2]; 10 µM 67.1% | [3]; 10 µM 101% | [4]; 10 µM 79.7% | [5]; 10 µM unless noted 86.7% | [6]; 10 µM 75.5% | [7]; 10 µM 83.6% | [8]; 10 µM 91.3% | [9]; 10 µM 104% | [10]; 10 µM 75% | [11]; 10 µM 93.2% | [12]; 10 µM 66.3% | [13]; 10 µM 97.4% | [14]; 10 µM unless noted 90.9% | [15]; 10 µM 72.6% | [16]; 10 µM unless noted 86.8% | [17]; 10 µM 43.6% | [18]; 10 µM unless noted 51.8%

COc1cccc2c1C(=O)c1c(O)c3c(c(O)c1C2=O)C[C@@](O)(C(=O)CO)C[C@@H]3OC1CC(N)C(O)C(C)O1 (stereo not given in full)
active: [1]; 2.5 µM -33.2% | [2]; 10 µM 2.13% | [3]; 1 µM -17.2% | [3]; 10 µM -80.1% | [4]; 10 µM 3.79% | [5]; 10 µM -28.5% | [6]; 10 µM -4.32% | [7]; 1 µM 2.06% | [7]; 2.5 µM -1.94% | [7]; 10 µM -27.6% | [8]; 10 µM -50.3% | [9]; 10 µM 3.46% | [11]; 10 µM 4.69% | [12]; 2.5 µM 7.99% | [12]; 10 µM -61.7% | [13]; 10 µM -0.904% | [14]; 10 µM 9.22% | [15]; 10 µM 1.27% | [16]; 10 µM -85.1% | [17]; 10 µM -60% | [18]; 1 µM 8.33% | [18]; 10 µM 5.68%
inactive: [1]; 10 µM 13.2% | [2]; 0.0025 µM 107% | [2]; 1 µM 32.8% | [2]; 2.5 µM 28.1% | [3]; 0.0025 µM 79.3% | [3]; 2.5 µM 30% | [4]; 0.0025 µM 124% | [4]; 1 µM 71% | [4]; 2.5 µM 82.1% | [5]; 0.0025 µM 107% | [6]; 0.0025 µM 97% | [6]; 1 µM 41% | [6]; 2.5 µM 16.7% | [7]; 0.0025 µM 95.8% | [8]; 0.0025 µM 97.1% | [8]; 1 µM 36.5% | [8]; 2.5 µM 32.3% | [9]; 0.0025 µM 90% | [9]; 1 µM 28.3% | [9]; 2.5 µM 42.8% | [10]; 0.0025 µM 99.2% | [10]; 1 µM 81.9% | [10]; 2.5 µM 70.2% | [10]; 10 µM 15.2% | [11]; 0.0025 µM 93.2% | [11]; 1 µM 40.7% | [11]; 2.5 µM 55% | [12]; 0.0025 µM 98% | [12]; 1 µM 33% | [13]; 0.0025 µM 92.5% | [13]; 1 µM 21.1% | [13]; 2.5 µM 35.6% | [14]; 0.0025 µM 83.6% | [14]; 2.5 µM 16.4% | [15]; 0.0025 µM 100% | [15]; 1 µM 54.7% | [16]; 0.0025 µM 93.2% | [17]; 0.0025 µM 97.5% | [17]; 1 µM 14.8% | [18]; 0.0025 µM 81.7%

CC(=O)Nc1cc(C)ccc1C
inactive: [1]; 10 µM unless noted 112% | [2]; 10 µM 102% | [3]; 10 µM 92.9% | [4]; 10 µM 112% | [5]; 10 µM unless noted 105% | [6]; 10 µM 101% | [7]; 10 µM 101% | [8]; 10 µM 96.8% | [9]; 10 µM 101% | [10]; 10 µM 101% | [11]; 10 µM 95.3% | [12]; 10 µM 96.2% | [13]; 10 µM 101% | [14]; 10 µM unless noted 101% | [15]; 10 µM 106% | [16]; 10 µM unless noted 93.3% | [17]; 10 µM 98.3% | [18]; 10 µM unless noted 101%

CCCC1CCC(=C2C(=O)CCC2=O)O1 (stereo not given)
inactive: [1]; 10 µM unless noted 102% and 92.3% | [2]; 10 µM 145% and 121% | [3]; 10 µM 103% and 101% | [4]; 10 µM 102% and 101% | [5]; 10 µM unless noted 103% and 97.7% | [6]; 10 µM 100% and 107% | [7]; 10 µM 97.3% and 89.8% | [8]; 10 µM 92.7% and 96.7% | [9]; 10 µM 106% and 95.3% | [19] 100% and 74.4% | [10]; 10 µM 105% and 92% | [11]; 10 µM 94.2% and 97.4% | [13]; 10 µM 99.7% and 98.9% | [14]; 10 µM unless noted 102% and 98.5% | [15]; 10 µM 95.1% and 103% | [16]; 10 µM unless noted 88.6% and 102% | [17]; 10 µM 86.8% and 93.7% | [18]; 10 µM unless noted 94.5% and 97.6%
81.8% (inactive) and -17.8% (active): [12]; 10 µM

CCCCCCCCCCSC(=N)N
active: [10]; 10 µM -4.11% | [11]; 10 µM -27.7% | [14]; 10 µM unless noted 5.37% | [17]; 10 µM -35%
inactive: [1]; 10 µM unless noted 79.9% | [2]; 10 µM 11.1% | [3]; 10 µM 81.3% | [4]; 10 µM 13% | [5]; 10 µM unless noted 46.1% | [6]; 10 µM 73.9% | [7]; 10 µM 56.4% | [8]; 10 µM 68.4% | [9]; 10 µM 29.8% | [12]; 10 µM 80.7% | [13]; 10 µM 66.8% | [15]; 10 µM 59% | [16]; 10 µM unless noted 50.7% | [18]; 10 µM unless noted 47.8%
